Test results: PubChem BioAssay AID2284187 (EPA ToxCast)
Records with an inconclusive call do not appear. Active and inactive are the calls of the source. Rule for the calls: active = hit-call score of the fitted dose curve at least 0.9, where 1 is the maximum; inconclusive = response in the unintended direction; inactive = score below 0.9.

Target: rat GHB Receptor Antagonism, Tspan17 (gene 306771) (UniProt Q4V8E0)
Experiment: ERF_FR_GPCR_rGHB: Eurofins (ERF) G Protein-Coupled Receptor (GPCR) Radioligand Binding LeadHunter Assay for rat GHB Receptor Antagonism
Method: ERF_FR_GPCR_rGHB is a biochemical, single-readout assay that uses extracted gene-proteins in a cell-free assay. Measurements were taken 2 hour after chemical dosing in a 96-well plate. See GHB Rat Binding (Antagonist Radioligand) Assay, Cerep.ERF_FR_GPCR_rGHB is an assay component calculated from the ERF_FR_GPCR_rGHB assay. It is designed to measure radioligand binding using a type of binding reporter as detected by scintillation counting with radiometry technology.Data from the assay component ERF_FR_GPCR_rGHB was analyzed at the assay endpoint, ERF_FR_GPCR_rGHB, in the positive analysis fitting direction relative to DMSO as the negative control and baseline of activity. Using a type of binding reporter, loss-of-signal activity can be used to understand changes in binding as they relate to gene TSPAN17. To generalize the intended target to other relatable targets, this assay endpoint is annotated to the gpcr intended target family, where the subfamily is ghb .
Brain cortex of Wistar derived rats weighing 175 +/- 25 g are used to prepare GHB receptors in potassium buffer pH 6.0. A 1 mg aliquot is incubated with 20 nM [3H] NCS382 for 120 minutes at 4 C. Non-specific binding is estimated in the presence of 1 mM NCS382. Membranes are filtered and washed, the filters are then counted to determine [3H] NCS382 specifically bound. […]

Sequence of rat GHB Receptor Antagonism, Tspan17 (gene 306771) (Q4V8E0 whole entry, looked up): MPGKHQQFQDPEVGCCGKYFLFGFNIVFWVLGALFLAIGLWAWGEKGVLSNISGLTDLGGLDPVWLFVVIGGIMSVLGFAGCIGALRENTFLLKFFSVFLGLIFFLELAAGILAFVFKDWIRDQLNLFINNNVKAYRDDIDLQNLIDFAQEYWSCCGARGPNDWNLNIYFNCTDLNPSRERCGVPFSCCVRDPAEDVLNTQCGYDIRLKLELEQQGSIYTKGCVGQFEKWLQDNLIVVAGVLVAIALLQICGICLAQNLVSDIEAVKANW

Structure (SMILES) | AC50
O=C(/C=C/c1ccc(O)cc1)CC(=O)/C=C/c1ccc(O)cc1 | 1670 nM (active)
COc1cc(/C=C/C(=O)CC(=O)/C=C/c2ccc(O)c(OC)c2)ccc1O | 1590 nM (active)
